Experimental data as given in PubChem BioAssay AID2018 (Sanford-Burnham Center for Chemical Genomics, 2009).
Out of some 1,200 compounds screened, about 600 (50%) were called active. Cut-off read from the data, not from the text of the source: active = inhibition above about 42%; inactive = the rest. The set was probably picked from earlier hits. The list shows a part of the results. Potency and affinity values are given separately.

target: SUMO-conjugating enzyme UBC9 (Homo sapiens) (UniProt P63279); experiment: blockers of UBC9-mediated SUMO conjugation – biochemical, AlphaScreen, SUMOylation inhibitor project, confirmation (AID 2018); conditions: AlphaScreen in vitro SUMOylation assay; at 35 µM; stronger effect = higher value
Sequence (P63279 whole entry, looked up): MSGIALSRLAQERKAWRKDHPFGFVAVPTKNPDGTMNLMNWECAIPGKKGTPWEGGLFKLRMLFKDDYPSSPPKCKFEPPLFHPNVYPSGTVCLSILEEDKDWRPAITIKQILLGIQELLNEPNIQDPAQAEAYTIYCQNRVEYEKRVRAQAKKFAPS

inhibition, inactive:
O=C(NC(=S)Nc1cccc2c(O)cccc12)c1ccccc1[N+](=O)[O-] 16.6%
COCCN(CCOC)c1nc(N)c2c(N)nc3c(c2c1C#N)CC(=O)N3Cc1ccc(Cl)cc1 11.2%
CCOc1ccc(N2CC(C(=O)NCc3ccc(F)cc3)CC2=O)cc1 (centres undefined) 6.3%
COc1ccccc1NC(=O)CSc1ccc2nnc(-c3ccccn3)n2n1 14.2%
COc1ccc(-c2ccnc3nc(/N=C/N(C)C)nn23)cc1 -8.3%
O=C1N=c2ccccc2=C1c1c(O)n(-c2cccc(F)c2)[nH]c1=O 12%
Cc1c(CC(=O)N2CCN(C(=O)C3COc4ccccc4O3)CC2)c(=O)oc2c(C)c(O)ccc12 (centres undefined) 17.7%
C=CCNC(=O)C(C#N)c1nc2ccccc2nc1N1CCCCCC1 (centres undefined) 30.3%
Cn1c(CNc2ccc(O)cc2)nc2ccccc21 16.9%
CCN(CC)CCNS(=O)(=O)c1ccc2c3c(cccc13)C(=O)N2 -8.8%
CCN1C(=O)N(CC)c2cccc3cccc1c23 10.6%
COc1ccc2nc3cccc(OC)c3nc2c1 -22.2%
Cc1cnc(C(=O)OCC(=O)c2ccc(F)cc2)cn1 1.5%
O=C(c1cccn2c(=O)c3cc4ccccc4cc3nc12)N1CCN(c2ccccc2)CC1 27.6%
O=C(O)CCCCCNc1ccc2nsnc2c1[N+](=O)[O-] -10.2%
CCN(CC)C(=O)c1sc2nc(-c3ccncc3)[nH]c(=O)c2c1C 0.7%
Cc1ccc(N=Nc2c(N)[nH]n3c(=O)cc(C)nc23)cc1 37.3%
O=C(CNc1ccc2ccccc2c1)N/N=C/c1cc2ccccc2nc1Cl 37.3%
Fc1ccc(-c2ccnc3nc(N4CCOCC4)nn23)cc1 -6.1%
NC(N)=N/N=C/c1cc([N+](=O)[O-])ccc1O -9.1%
O=C(NCCc1csc(-c2ccccc2)n1)c1c(F)cccc1Cl -8.6%
COc1ccc(S(=O)(=O)N(C)c2ccc(C(=O)NCc3ccccn3)cc2)cc1 4.9%
O=c1nc2s/c(=C\c3ccco3)c(=O)n2nc1Cc1ccccc1 26.6%
COc1ccc(-c2cc(=O)[nH][nH]2)cc1 27.6%
O=[N+]([O-])c1c(NCCCO)cc(Sc2nc3ccccc3s2)c2nonc12 37.6%
Cc1ccccc1S(=O)(=O)Nc1nc2ccccc2nc1N1CCc2ccccc2C1 -43.2%
COc1ccc(CC2S/C(=N/N=C/c3ccccc3O)NC2=O)cc1 (centres undefined) 19%
O=C(Cc1cccs1)N/N=C/C=C\c1ccco1 26%
Cc1cc(C)cc(NC(=S)Nc2cccc3ccccc23)c1 4%
C=CCn1c(N)c(C(=O)Nc2cccc(C)c2)c2nc3ccccc3nc21 8.9%
O=C1NC(=O)c2cc(NC(=O)C3CCCCC3)ccc21 8.7%
CN1C(=O)N(C)c2ccc(C=O)c3cccc1c23 22.2%
COc1ccc2c(c1)CC/C(=C\C=C\c1ccccc1)C2=O 31.7%
O=C(O)c1ccc(C(=O)Nc2cccc3ccccc23)c(C(=O)O)c1 12.5%
O=C(CNc1cccc2ccccc12)N/N=C/c1ccc([N+](=O)[O-])cc1 -19.8%
Cn1nccc1NC(=O)Nc1cccc(Br)c1 -0.2%
CC(C)c1ccc(NC(=S)Nc2cccc3ccccc23)cc1 24.3%
O=C(Nc1cccc2cccc(NC(=O)c3ccco3)c12)c1ccco1 36.3%

inhibition, active:
Cc1[nH][nH]c(=O)c1C(c1ccc(-c2cccc(Cl)c2)o1)c1c(C)[nH][nH]c1=O 101%
O=C(NNc1cc(N2CCOCC2)nc(N2CCOCC2)n1)c1ccc(Cl)c(Cl)c1 66.9%
COc1ccc(OC)c2c1C(=O)c1ccccc1C2=O 44%
O=c1[nH]c(Nc2ccccc2)cc2ccccc12 102%
Cc1ccc(NC(=O)CN2C(=O)S/C(=C/c3ccc(-c4cc(C(=O)O)ccc4C)o3)C2=O)cc1C 101%
O=[N+]([O-])c1cc(Cl)cc(/C=N/NC(=S)Nc2ccc(S(=O)(=O)N3CCOCC3)cc2)c1O 102%
COc1ccc(CCNC(=O)c2ccc3nc(-c4ccco4)c(-c4ccco4)nc3c2)cc1OC 73.3%
Cc1ccc(S(=O)(=O)c2cc3c(=O)n4ccccc4nc3n(Cc3ccco3)c2=N)cc1C 45.2%
CC1=NN(c2ccccc2)C(=O)/C1=C\c1ccc(Br)s1 75%
O=c1c(-c2c(O)cc(O)c3c(=O)cc(-c4ccc(O)cc4)oc23)c(-c2ccc(O)cc2)oc2cc(O)cc(O)c12 99.8%
CC1CCCN(C2=C(NS(=O)(=O)c3ccc(Br)cc3)C(=O)c3ccccc3C2=O)C1 (centres undefined) 55.3%
